# The list is not random: actives were taken first. Their share in the collection is about 3%.
# Peg3 prom inh – inhibitors of Peg3 promoter; HeLa PEG-Prom luciferase reporter, luminescence, overnight; inhibition, % at 20 µM; hit rate 1.7% among 360,000;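 active means inhibition of at least 50% at 20 µM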
# EWS-Fli block – inhibitors of EWS/Fli oncoprotein transcriptional activity; inhibition, % at 12.6 µM; A673 NR0B1-luciferase reporter, viability-normalised; AID 651661; hit rate 0.67% among 350,000;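 active means mean inhibition of at least 50% after viability correction, with every replicate also passing that limit; inconclusive means mean reaches 50% but only one of two replicates passes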;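 further: firefly luciferase signal divided by Alamar Blue viability fluorescence both relative to DMSO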
# Shn3 3UTR inh – inhibitors of Schnurri-3 3'UTR reporter in osteoblasts. Clone20 osteoblast Shn3 3'UTR firefly luciferase, 24 h. inhibition, % at 12.5 µM. hit rate 0.52% among 360,000;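 active means mean inhibition of at least 75% with every replicate also reaching 75%; inconclusive means mean inhibition at least 75% but some replicate below; inactive means mean inhibition below 75%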;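 further: 0% = median of neutral control wells and 100% = pilot-screen positive control compound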
# PAX8 inh HTS – lowers PAX8-driven luciferase in RMG-I cells. AID 652154. RMG-I TPO-luciferase reporter, SteadyGlo, 24 h. inhibition, % at 12.6 µM. hit rate 1.2% among 360,000;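 active means mean replicate inhibition at least 60% with every replicate also reaching 60%; inconclusive means only one of the two criteria is met; inactive means mean below 60% and not all replicates reaching 60%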;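 further: luciferase light reporting Pax8 driven TPO promoter activity; plate controls were median of neutral control wells for no effect and mitoxantrone controls for full effect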
# MITF TRPM1 inh – MITF TRPM1 promoter inhibition in SK-MEL-5 cells; inhibition, % at 12.5 µM; hit rate 0.83% among 330,000; SK-MEL-5 TRPM1 promoter luciferase, 24 h;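 active means mean inhibition across replicates of 60% or more, whatever share of single replicates reaches that level; inconclusive means some that reach 60%, reason not given; inactive means mean inhibition across replicates below 60%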
# ABHD5-PLIN5 inh – inhibitors of human ABHD5-perilipin-5 interaction. Q00G26+Q8WTS1. Split G. princeps luciferase complementation, luminescence, 4 h. inhibition, % at 4 µM. hit rate 0.78% among 360,000;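 active means inhibition above the mean inhibition across every tested compound plus 3 SD, cut at about 22% in these data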;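 further: 0% = DMSO only wells and the 100% control is not disclosed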
# Target sequence (Q00G26 whole entry, looked up): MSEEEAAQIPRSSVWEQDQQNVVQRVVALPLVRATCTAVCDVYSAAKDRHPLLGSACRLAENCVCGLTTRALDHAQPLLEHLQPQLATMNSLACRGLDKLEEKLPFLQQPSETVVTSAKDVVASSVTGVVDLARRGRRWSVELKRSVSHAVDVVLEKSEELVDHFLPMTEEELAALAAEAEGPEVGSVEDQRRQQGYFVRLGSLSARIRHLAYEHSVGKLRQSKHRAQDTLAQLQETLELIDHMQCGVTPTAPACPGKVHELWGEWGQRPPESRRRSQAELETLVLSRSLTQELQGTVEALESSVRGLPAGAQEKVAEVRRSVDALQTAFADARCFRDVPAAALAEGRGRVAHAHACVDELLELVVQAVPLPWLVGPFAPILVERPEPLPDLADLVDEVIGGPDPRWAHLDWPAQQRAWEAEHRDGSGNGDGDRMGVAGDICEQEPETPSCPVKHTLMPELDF
# Target sequence (Q8WTS1 whole entry, looked up): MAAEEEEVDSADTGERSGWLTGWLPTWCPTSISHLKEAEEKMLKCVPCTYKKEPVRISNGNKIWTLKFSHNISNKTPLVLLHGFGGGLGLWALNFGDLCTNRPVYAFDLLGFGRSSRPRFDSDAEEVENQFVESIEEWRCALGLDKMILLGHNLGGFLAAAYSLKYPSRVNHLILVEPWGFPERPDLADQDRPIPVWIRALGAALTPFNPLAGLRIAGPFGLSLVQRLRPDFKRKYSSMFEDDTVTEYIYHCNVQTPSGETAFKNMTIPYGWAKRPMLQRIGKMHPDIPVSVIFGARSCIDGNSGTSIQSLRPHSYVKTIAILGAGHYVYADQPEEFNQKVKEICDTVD
# Active calls of the source: *; ? = inconclusive; · = not tested or not shown; ! = a repeat was not active.
SMILES,Peg3 prom inh,EWS-Fli block,Shn3 3UTR inh,PAX8 inh HTS,MITF TRPM1 inh,ABHD5-PLIN5 inh
COc1ccc(/C=C\C(=O)NCC(=O)N/N=C/c2cccc(OC)c2O)cc1,37.2,·,24.6,1.3,17.4,3.2
CCN1CCN(Cc2ccc(NC(=O)c3cccc(-c4ccc5nc(NC(=O)C6CC6)sc5n4)c3)cc2C(F)(F)F)CC1,·,37.4,·,80.2*,·,·
CN1CCN(C(=O)C[C@@H]2CC[C@H]3[C@@H](COC[C@@H](O)CN3Cc3cccc(-c4ccncc4)c3)O2)CC1,·,2.9,·,-6.0,·,·
CC1CCN(C(=O)CCN2C(=O)/C(=C/c3cccs3)SC2=S)CC1,93.8*,8.8,44.7,-4.9,12.2,3.5
Oc1ccc(CN2CCN(c3ccccc3)CC2)c2cccnc12,19.0,·,79.4,·,53.3,-2.4
C=CCn1c(CSc2ccccc2[N+](=O)[O-])n[nH]c1=S,10.6,7.3,-17.7,17.5,18.7,-16.8
C[C@@H]1CN([C@H](C)CO)C(=O)c2cc(C#CC(C)(C)O)cnc2O[C@@H]1CN(C)C(=O)C1CCOCC1,·,-0.1,·,·,·,·
CC1CCC(C(C)C)C(OC(=O)Cn2c(-c3ccccc3)[n+](C)c3ccccc32)C1 (stereo not drawn),65.2*,13.8,86.1*!,81.3*,86.6*,16.4
COCCN1Cc2cc3cc(C)ccc3nc2SC1=Nc1cccc(OC)c1,-12.8,-4.4,-36.0,-5.5,-5.5,4.8
COc1ccccc1-c1nc(S(=O)(=O)c2ccccc2)c(N2CCOCC2)o1,36.5,17.8,10.0,8.8,13.6,22.4*
COc1ccc(Cl)cc1-c1cc(C(=O)Nc2ccc(C)c(NS(C)(=O)=O)c2)[nH]n1,69.4*,12.7,4.7,16.0,·,2.1
CCOc1ccc(/C=C2\SC(=S)N(CCC(=O)O)C2=O)cc1,24.1,72.8*,4.1,-5.6,84.8*,-1.4
COc1ccc(-c2cc(C(F)(F)F)nc(N3CCOCC3)n2)cc1,13.7,·,-5.9,·,-18.2,-5.1
CO[C@H]1CN(C)C(=O)c2ccc(NC(=O)C3CCC3)cc2OC[C@H](C)N(C(=O)NC(C)C)C[C@@H]1C,·,-7.8,·,·,·,·
CCN1CCc2c(sc(NC(=O)c3ccc(S(=O)(=O)N4CCCC4)cc3)c2C(=O)NC)C1,65.0*,4.1,8.3,11.6,74.3*,-1.9
COc1cc2nc(N3CCN(C(=O)C4COc5ccccc5O4)CC3)nc(N)c2cc1OC (stereo not drawn),-3.6,-1.8,-19.7,-9.4,-2.2,2.1
O=C(NCCC1CCCCN1S(=O)(=O)c1ccccc1)C(=O)NCc1ccncc1 (stereo not drawn),24.8,4.1,-4.5,67.9*,10.5,-2.4
C[C@H](CO)N1C[C@H](C)[C@H](CN(C)C(=O)Nc2ccc(F)cc2)Oc2c(NC(=O)c3ccncc3)cccc2C1=O,·,25.2,·,-30.8,·,·
O=C1CNC[C@@H]2[C@@H](c3ccc(C4=CCCC4)cc3)[C@@H](CO)N12,·,-5.8,·,·,·,·
CN(c1ccccc1)S(=O)(=O)c1cccc(NC(=O)c2ccc(Cl)c([N+](=O)[O-])c2)c1,93.3*,22.0,73.4,16.4,25.1,-17.9
CCCOc1ccc(C(=O)C(c2ccccc2)N2CCOCC2)cc1 (stereo not drawn),8.4,·,-9.5,·,-1.9,7.4
O=C(NC1CCCCC1)C(c1cccnc1)N(C(=O)CCl)c1ccccc1Cl (stereo not drawn),29.6,48.3,-13.6,100.7*,20.1,-0.5
C[C@H]1CN([C@@H](C)CO)C(=O)c2cc(NS(=O)(=O)c3cccs3)ccc2O[C@@H]1CN(C)Cc1ccc(Cl)c(Cl)c1,·,19.4,·,-3.2,·,·
O=C(Nc1ccccc1N1CCCCC1)c1ccc(Cl)c([N+](=O)[O-])c1,101.2*,8.5,-22.7,6.9,17.5,1.9
O=C(Nc1ccccc1)N1CCCCN2[C@@H](CO)[C@H](c3ccc(C#Cc4ccccc4)cc3)[C@@H]2C1,·,34.2,·,72.1*,·,·
SMILES,Peg3 prom inh,EWS-Fli block,Shn3 3UTR inh,PAX8 inh HTS,MITF TRPM1 inh,ABHD5-PLIN5 inh
CCOc1cc(CNC(C)(C)CO)cc(Br)c1OCc1ccc(Cl)cc1Cl,58.0*,·,34.2,·,-5.0,17.4
Cc1ccc(NC(=O)c2cccc3c2C(=O)N(C2CCCCC2)C3)c(C)c1,-2.6,·,4.8,·,4.9,5.7
COc1c(C=O)c2c(c(OC)c1OC)-c1ccc(OC)c(=O)cc1C(NC(C)=O)CC2 (stereo not drawn),-15.7,41.6,34.4,87.0*,42.4,-0.2
O=C(CN(Cc1ccc(Br)cc1)S(=O)(=O)c1ccccc1)NCc1cccnc1,0.9,-6.1,-15.4,-4.1,6.7,-2.6
Cc1nc2ccc(-c3nc4ccc(N)cc4[nH]3)cc2[nH]1,13.6,-19.2,-17.5,69.3*,8.8,-0.2
O=C(CCN1C(=O)/C(=C/c2ccccc2)SC1=S)N1CCCCCC1,105.4*,15.3,-9.4,-1.9,24.6,-11.6
O=C(N/N=C/c1ccccc1)c1c(O)c2ccccc2[nH]c1=O,-75.2,-40.5,-18.8,25.4,33.7,1.8
CN(C)CCCN1C(=O)c2cccc3c([N+](=O)[O-])ccc(c23)C1=O,90.5*,·,10.6,15.9,55.3,-1.9
O=C(Nc1nc2cc3c(cc2s1)OCO3)c1ccco1,19.9,63.8*,46.5,32.7,9.7,7.1
Cc1cc(C(=O)Nc2cccc3c2O[C@H](CN(C)S(=O)(=O)c2ccccc2)[C@H](C)CN([C@H](C)CO)C3=O)n(C)n1,·,3.8,·,-16.1,·,·
COc1ccccc1NC(=S)NN=C(C)c1ccccn1,-33.2,-6.3,91.4*,42.7,54.0,-0.5
Cc1ccc(CNC(=O)c2cccnc2Sc2cccc(Cl)c2)cc1,15.6,-4.6,5.8,8.1,-10.4,-4.3
Cc1csc(NC(=O)c2cnc3ccccc3n2)n1,-63.6,57.6*,21.7,-24.4,9.5,-3.9
O=C(c1cccc(F)c1)N1CC(=O)N2[C@@H](CO)[C@@H](c3ccc(C4=CCCC4)cc3)[C@@H]2C1,·,-8.7,·,-24.9,·,·
C[C@H]1CN([C@@H](C)CO)C(=O)c2cccc(NC(=O)C3CCCCC3)c2O[C@@H]1CN(C)S(=O)(=O)c1cn(C)cn1,·,-2.4,·,2.7,·,·
Nc1ccc2nc(-c3ccc(Cl)cc3)[nH]c2c1,-464.7,-57.0,-88.5,79.6*,-60.7,-4.8
CC(/C=C1\SC(=S)N(CCC(=O)Nc2ccc(O)cc2)C1=O)=C\c1ccccc1,17.1,2.8,-3.7,73.7*,7.6,-2.8
CCCNC(=O)N[C@H]1C=C[C@@H](CC(=O)NCCc2ccccc2)O[C@H]1CO,·,6.2,·,5.9,·,·
O=C(Nc1ccc(F)cc1)N1CCCCN2[C@@H](CO)[C@@H](c3ccc(C#Cc4ccccc4)cc3)[C@@H]2C1,·,62.6*,·,77.4*,·,·
Cc1ccc(S(=O)(=O)NCCC2=CCCCC2)cc1C(N)=O,4.8,31.4,73.1,·,20.0,-3.9

# Bioassay records: PubChem, several laboratories
